Among the targets are PITX2 (Homo sapiens, UniProt Q99697 72-157); HOXD13 (Homo sapiens, UniProt P35453 263-343); CRX (Homo sapiens, UniProt O43186 26-111, R41L); SHOX (Homo sapiens, UniProt O15266 103-189, R173C); HESX1 (Homo sapiens, UniProt Q9UBX0 95-180, R109Q).
Holding throughout (assay): PBM; 200 nM protein, PBS
Holding throughout (details): dsDNA, one strand shown

The target of assay [1] is T1, PAX4 (Homo sapiens, UniProt O43316 9-242, F177Y).
T1 sequence: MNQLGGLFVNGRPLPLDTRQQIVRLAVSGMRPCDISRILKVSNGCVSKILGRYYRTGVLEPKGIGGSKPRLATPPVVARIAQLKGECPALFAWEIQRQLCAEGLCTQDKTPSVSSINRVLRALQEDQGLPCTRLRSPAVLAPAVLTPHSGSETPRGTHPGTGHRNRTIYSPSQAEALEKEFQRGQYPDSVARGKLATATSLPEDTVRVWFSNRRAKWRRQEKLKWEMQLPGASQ

The target in assay [2] is T2, PAX4 (Homo sapiens, UniProt O43316 9-242, R227W).
T2 sequence: T1 sequence with Y169F, R219W

For assay [3], the target named is NKX3-2 (Homo sapiens, UniProt P78367 192-278, P234S).
Assay [4] concerns the target NKX3-2 (Homo sapiens, UniProt P78367 192-278).
The target of assay [5] is PROP1 (Homo sapiens, UniProt O75360 56-141).
Assay [6] concerns the target PROP1 (Homo sapiens, UniProt O75360 56-141, R99H).
Assay [7] addresses PROP1 (Homo sapiens, UniProt O75360 56-141, F88S).

Changes are numbered by the printed parent chain.

PROP1 (Homo sapiens, UniProt O75360 56-141), sequence (O75360 56-141): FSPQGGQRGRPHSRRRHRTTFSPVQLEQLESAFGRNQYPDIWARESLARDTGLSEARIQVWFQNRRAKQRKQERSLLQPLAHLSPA
HOXD13, sequence (P35453 263-343): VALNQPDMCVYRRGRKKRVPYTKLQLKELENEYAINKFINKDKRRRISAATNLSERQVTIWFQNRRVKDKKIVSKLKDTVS
CRX, sequence (O43186 26-111 R41L): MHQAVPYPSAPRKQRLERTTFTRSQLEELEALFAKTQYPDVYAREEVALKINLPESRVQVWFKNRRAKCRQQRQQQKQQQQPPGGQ
PROP1 (Homo sapiens, UniProt O75360 56-141, R99H), sequence (O75360 56-141 R99H): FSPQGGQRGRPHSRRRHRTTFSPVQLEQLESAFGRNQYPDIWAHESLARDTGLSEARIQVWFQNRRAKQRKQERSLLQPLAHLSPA
NKX3-2 (Homo sapiens, UniProt P78367 192-278), sequence (P78367 192-278): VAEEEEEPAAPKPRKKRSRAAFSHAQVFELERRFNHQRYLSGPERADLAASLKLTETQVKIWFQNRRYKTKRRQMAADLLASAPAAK
SHOX, sequence (O15266 103-189 R173C): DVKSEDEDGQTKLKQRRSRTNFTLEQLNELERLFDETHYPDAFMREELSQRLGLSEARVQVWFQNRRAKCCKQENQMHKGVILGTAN
NKX3-2 (Homo sapiens, UniProt P78367 192-278, P234S), sequence (P78367 192-278 P234S): as the sequence (P78367 192-278) above, with P43S counted along it
PROP1 (Homo sapiens, UniProt O75360 56-141, F88S), sequence (O75360 56-141 F88S): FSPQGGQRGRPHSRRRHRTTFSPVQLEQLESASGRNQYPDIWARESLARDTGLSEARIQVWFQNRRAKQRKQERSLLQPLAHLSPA
HESX1, sequence (Q9UBX0 95-180 R109Q): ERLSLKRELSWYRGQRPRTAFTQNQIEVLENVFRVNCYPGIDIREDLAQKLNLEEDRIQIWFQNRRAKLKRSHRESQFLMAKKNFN

Turning to GAAATTAA, the binding signal with PAX4 [1] is 10.9 upbm affinity estimate (log intensity, higher = more binding, comparable within an allelic series); in the assay with PAX4 [2], 10.9 upbm affinity estimate (log intensity, higher = more binding, comparable within an allelic series).

For the sequence GTAAATTA, the binding signal in the assay with PAX4 [1] is 11 upbm affinity estimate (log intensity, higher = more binding, comparable within an allelic series).

As to AAATTAGA, in the assay with PAX4 [2], the binding signal is 10.9 upbm affinity estimate (log intensity, higher = more binding, comparable within an allelic series).

Turning to GGTATTAA, the binding signal in the assay with PITX2 is 12.3 upbm affinity estimate (log intensity, higher = more binding, comparable within an allelic series).

Turning to ACGGTGCC, the binding signal with PITX2 was 7.94 upbm affinity estimate (log intensity, higher = more binding, comparable within an allelic series); with NKX3-2 [3], 10.5 upbm affinity estimate (log intensity, higher = more binding, comparable within an allelic series); with NKX3-2 [4], 10.5 upbm affinity estimate (log intensity, higher = more binding, comparable within an allelic series).

For AATGAGTA, the binding signal in the assay with HOXD13 is 10.8 upbm affinity estimate (log intensity, higher = more binding, comparable within an allelic series).

Turning to GATAAGCC, the binding signal with PITX2 was 12.3 upbm affinity estimate (log intensity, higher = more binding, comparable within an allelic series); with CRX it was 12.4 upbm affinity estimate (log intensity, higher = more binding, comparable within an allelic series).

In the case of GACGTTTA, the binding signal with HOXD13 was 10.7 upbm affinity estimate (log intensity, higher = more binding, comparable within an allelic series).

In the case of AATAATGC, in the assay with HOXD13, the binding signal was 10.8 upbm affinity estimate (log intensity, higher = more binding, comparable within an allelic series).

On to AATTATGG, for which the binding signal in the assay with SHOX was 9.26 upbm affinity estimate (log intensity, higher = more binding, comparable within an allelic series).

As for ACACAATA, the binding signal in the assay with HOXD13 is 10.6 upbm affinity estimate (log intensity, higher = more binding, comparable within an allelic series).

On to TATTTAGA, for which the binding signal with HOXD13 is 10.6 upbm affinity estimate (log intensity, higher = more binding, comparable within an allelic series).

For the sequence ACTCGACC, the binding signal with PITX2 is 7.76 upbm affinity estimate (log intensity, higher = more binding, comparable within an allelic series).

For the sequence ATCATTCA, the binding signal with HOXD13 was 10.6 upbm affinity estimate (log intensity, higher = more binding, comparable within an allelic series).

Turning to AATTAGGT, the binding signal with SHOX is 9.2 upbm affinity estimate (log intensity, higher = more binding, comparable within an allelic series); in the assay with PROP1 [5], 11 upbm affinity estimate (log intensity, higher = more binding, comparable within an allelic series); with HESX1, 8.66 upbm affinity estimate (log intensity, higher = more binding, comparable within an allelic series); with PROP1 [6], 10.6 upbm affinity estimate (log intensity, higher = more binding, comparable within an allelic series); in the assay with PROP1 [7] it was 7.74 upbm affinity estimate (log intensity, higher = more binding, comparable within an allelic series).

ACGATATA: in the assay with HOXD13, the binding signal is 10.9 upbm affinity estimate (log intensity, higher = more binding, comparable within an allelic series).

Regarding GTTAAAGA, the binding signal with HOXD13 is 10.8 upbm affinity estimate (log intensity, higher = more binding, comparable within an allelic series).

Regarding ACTTAATC, the binding signal in the assay with PITX2 is 12.3 upbm affinity estimate (log intensity, higher = more binding, comparable within an allelic series); in the assay with CRX, 12.4 upbm affinity estimate (log intensity, higher = more binding, comparable within an allelic series).

On to TGGCTTAA, for which the binding signal with PITX2 was 12.3 upbm affinity estimate (log intensity, higher = more binding, comparable within an allelic series); with CRX, 11.5 upbm affinity estimate (log intensity, higher = more binding, comparable within an allelic series).

Consider CGGATTTA, for which the binding signal with PITX2 was 12.3 upbm affinity estimate (log intensity, higher = more binding, comparable within an allelic series); with CRX, 12.3 upbm affinity estimate (log intensity, higher = more binding, comparable within an allelic series).

For the sequence AAGCTAGG, the binding signal with PITX2 is 9.89 upbm affinity estimate (log intensity, higher = more binding, comparable within an allelic series); with NKX3-2 [3], 10.4 upbm affinity estimate (log intensity, higher = more binding, comparable within an allelic series); with NKX3-2 [4], 10.4 upbm affinity estimate (log intensity, higher = more binding, comparable within an allelic series).

With CCAAATCG, in the assay with PITX2, the binding signal is 9.39 upbm affinity estimate (log intensity, higher = more binding, comparable within an allelic series).

For AGGAGGCC, the binding signal was 8.05 upbm affinity estimate (log intensity, higher = more binding, comparable within an allelic series) with PITX2; 6.87 upbm affinity estimate (log intensity, higher = more binding, comparable within an allelic series) with PROP1 [5]; 6.81 upbm affinity estimate (log intensity, higher = more binding, comparable within an allelic series) in the assay with PROP1 [6]; 6.57 upbm affinity estimate (log intensity, higher = more binding, comparable within an allelic series) with PROP1 [7].

Consider ACCACCGT, for which the binding signal in the assay with PITX2 was 8.12 upbm affinity estimate (log intensity, higher = more binding, comparable within an allelic series).

TATATGCA: the binding signal with HOXD13 is 10.8 upbm affinity estimate (log intensity, higher = more binding, comparable within an allelic series).

On to GGTTTATA, for which the binding signal is 10.5 upbm affinity estimate (log intensity, higher = more binding, comparable within an allelic series) with PITX2 and 7.99 upbm affinity estimate (log intensity, higher = more binding, comparable within an allelic series) with PROP1 [5].

Regarding AGACTATA, the binding signal with HOXD13 was 10.7 upbm affinity estimate (log intensity, higher = more binding, comparable within an allelic series).

Regarding CGATTTAA, the binding signal with HOXD13 was 10.9 upbm affinity estimate (log intensity, higher = more binding, comparable within an allelic series).

In the case of TATTGCGA, the binding signal with HOXD13 was 10.6 upbm affinity estimate (log intensity, higher = more binding, comparable within an allelic series).

TATATCAA: the binding signal with HOXD13 was 10.8 upbm affinity estimate (log intensity, higher = more binding, comparable within an allelic series).

In the case of AGAGTTAA, in the assay with HOXD13, the binding signal was 10.7 upbm affinity estimate (log intensity, higher = more binding, comparable within an allelic series).

Take TAACTAAA: the binding signal with HOXD13 is 10.7 upbm affinity estimate (log intensity, higher = more binding, comparable within an allelic series).

For the sequence CTAAGCCC, the binding signal with PITX2 is 12.3 upbm affinity estimate (log intensity, higher = more binding, comparable within an allelic series); in the assay with CRX, 11.5 upbm affinity estimate (log intensity, higher = more binding, comparable within an allelic series).

Source of the values: publication PMC11006913.
